Unmarked numbers belong to inactive results. Inconclusive results are not listed. Active and inactive are the calls of the source. Unless noted, calls come from the whole dose curve; as a rule, active = well fitted curve in the direction sought with a large enough effect in the repeat runs; inconclusive = weak or mixed curves; inactive = no such curve, though single readings can be large; an effect the other way counts as inactive or inconclusive.

A short description of experiment [1]: qHTS assay to identify small molecule agonists of the estrogen receptor alpha (ER-alpha) signaling pathway in the presence of an antagonist - cell viability counter screen (AID 1259386).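 Note: series mostly up to about 92 µM; cells exposed to compounds for 22 h at 37 °C before the viability read; nearly all actives have a fitted effect of over 30% in size.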 A digest of the protocol: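 VM7Luc4E2 cells (endogenous full-length ER-alpha, 4×ERE-luciferase) were held 5 days in phenol red-free medium with 10% charcoal-stripped FBS, plated, then given 10.0nM ICI-182,780 and compounds at 15 concentrations for 22hr at 37C; viability read by CellTiter-Fluor fluorescence.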
On the technique in general: qHTS replaces the single test concentration by a dilution series.

Experiment [2] concerns the target Progesterone receptor (Homo sapiens) (UniProt P06401). In words: qHTS assay to identify small molecule agonists of the progesterone receptor (PR) signaling pathway (AID 1346784; calls by dose curve; note: nearly all actives have a fitted effect of over 30% in size; note: potency is the fitted concentration of half-maximal effect). In a few lines:
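Beta-lactamase reporter read-out: after 16 hr compound treatment at 37C and a further 2 hr at room temperature with LiveBLAzer B/G FRET substrate, fluorescence was measured in PR-UAS-bla HEK 293T cells grown in 2% charcoal-stripped serum.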

Experiment [3] shares this target. The experiment in a line: qHTS assay to identify small molecule antagonists of the progesterone receptor (PR) signaling pathway (AID 1346795; active = well fitted inhibition curve with a large enough effect in the signal ratio in the repeat runs, not every such curve was filed as active; the % refers to the signal ratio). In a few lines:
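Read-out is fluorescence from the LiveBLAzer B/G FRET substrate, cleaved by a UAS-controlled beta-lactamase in PR-UAS-bla HEK293T cells after 16 hr exposure to compound plus 1 nM promegestone (final), followed by 2 hr at room temperature.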

Experiment [4] can be described thus: qHTS assay to identify small molecule antagonists of the progesterone receptor (PR) signaling pathway - cell viability counter screen (AID 1346798). Note: series mostly up to about 92 µM; nearly all actives have a fitted effect of over 50% in size. A digest of the protocol: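 HEK293T PR-UAS-bla, 2% charcoal-stripped FBS; 4 hr pre-plate; cpd + R5020, 16 h 37C; LiveBLAzer read first; then CellTiter-Glo 30 min RT, luminescence.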
Experiment [5] in a line: qHTS assay to identify small molecule antagonists of the TGF-beta/Smad signaling pathway - cell viability counter screen (AID 1346824). Note: nearly all actives have a fitted effect of over 50% in size. In a few lines:
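SBE-bla HEK 293T cells, incubated overnight, then compound plus 0.25 ng/mL TGF-beta1 (stock added) for 5 hr at 37 C. Viability was read in the same wells by CellTiter-Glo luminescence after 30 min at room temperature.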

Experiment [6] in a line: qHTS assay to identify small molecule agonists of the TGF-beta/Smad signaling pathway - cell viability counter screen (AID 1346829). Note: top concentration of the series differs between compounds; nearly all actives have a fitted effect of over 45% in size. A digest of the protocol:
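In parallel with the Smad reporter read, viability of HEK 293T cells stably carrying SBE-bla is quantified by ATP luminescence following 5 hr compound treatment.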

A short description of experiment [7]: qHTS assay to identify small molecule agonists of the TGF-beta/Smad signaling pathway (AID 1346859; active = well fitted activation curve with a large enough effect in the signal ratio in the repeat runs, not every such curve was filed as active; the % refers to the signal ratio; note: series mostly up to about 77 µM). A digest of the protocol: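 SBE-bla HEK 293T, 4,000 cells/well, plated o/n; cpd in DMSO, 5 hr, 37 C/5% CO2; B/G FRET substrate 2 hr RT; ex 405, em 460/530 nm.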
In experiment [8] the target is Thyrotropin-releasing hormone receptor (Homo sapiens) (UniProt P34981). In words: qHTS assay to identify small molecule antagonists of the thyrotropin-releasing hormone receptor (TRHR) signaling pathway (AID 1346877; active = well fitted inhibition curve with a large enough effect in the repeat runs, not every such curve was filed as active; note: series mostly up to about 51 µM). In a few lines: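 TRHR-expressing HEK293 cells were seeded, cultured 18 h at 37 °C, then loaded with calcium dye for 2 h. Compounds were pre-incubated 5 min at room temperature before 1 nM TRH (final) was added, and kinetic fluorescence was recorded for 3 min.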

Experiment [9] has the same target. In words: qHTS assay to identify small molecule agonists of the thyrotropin-releasing hormone receptor (TRHR) signaling pathway (AID 1346891; calls by dose curve; note: series mostly up to about 58 µM). A digest of the protocol:
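Intracellular calcium rise, read as fluorescence every second for 3 min, served as the agonist signal in dye-loaded HEK293 cells expressing TRHR; each compound ran at 15 concentrations in triplicate.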

Experiment [10] is described as follows: Human pregnane X receptor (PXR) small molecule agonists, qHTS cell viability counter screen (AID 1346977). Note: nearly all actives have a fitted effect of over 50% in size. A digest of the protocol: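 PXR-Luc HepG2, 2,000 cells/well, 5% charcoal-stripped FBS; 5hr settle; cpd 24hr, 37C/5% CO2; CellTiter-Fluor at 23hr, read 1hr later (fluorescence).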
Experiment [11] in a line: Caspase-3/7 induction in CHO-K1 cells by small molecules, qHTS cell viability counter screen (AID 1346979). Note: nearly all actives have a fitted effect of over 35% in size. In a few lines:
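Cells (CHO-K1, wild type) are plated at 1,500 per well and incubated 5hr. Test compounds in DMSO are then pinned in, followed by 16hr at 37C and 5% CO2. Viability is read by CellTiter-Fluor fluorescence after 1hr.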

Experiment [12] is described as follows: Caspase-3/7 induction in CHO-K1 cells by small molecules, qHTS assay (AID 1346980). Note: nearly all actives have a fitted effect of over 15% in size. In a few lines: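 Wild-type CHO-K1 cells exposed to compounds for 17hr at 37 C, 5% CO2. Caspase-3/7 activity then measured by Caspase-Glo 3/7 luminescence after 30min at room temperature.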
Experiment [13] in a line: Caspase-3/7 induction in HepG2 cells by small molecules, qHTS cell viability counter screen (AID 1346981). Note: series mostly up to about 92 µM; nearly all actives have a fitted effect of over 30% in size. A digest of the protocol: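 Wild-type HepG2 cells (2,000/well) were allowed to settle for 5 hr at 37 C, 5% CO2, then dosed with compounds in DMSO by pin transfer. After 16 hr at 37 C, CellTiter-Fluor was added and fluorescence read 1 hr later.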
Experiment [14] addresses Nuclear receptor subfamily 1 group I member 2 (Homo sapiens) (UniProt O75469). In words: Human pregnane X receptor (PXR) small molecule agonists, qHTS assay (AID 1346982). Note: nearly all actives have a fitted effect of over 35% in size. Note: potency is the fitted concentration of half-maximal effect. In a few lines:
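PXR-Luc HepG2 cells (CYP3A4 promoter-driven luciferase) were seeded in medium with 5% charcoal-stripped FBS, left 5 hr at 37 C, then exposed to compounds in DMSO for 24 hr. Luminescence was read after ONE-Glo addition.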

Experiment [15] has as its target Nuclear receptor subfamily 1 group I member 2 (Rattus norvegicus) (UniProt Q9R1A7). In words: Rat pregnane X receptor (rPXR) activation by small molecules, qHTS assay (AID 1346983). Note: nearly all actives have a fitted effect of over 20% in size. Particulars: rPXR luciferase reporter cells, One-Glo luminescence, 24 h; stronger effect = higher value. A digest of the protocol:
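Cell-based rPXR activation assay: rPXR cells, 2,000 per well, rested 5hr at 37 C, then exposed to compounds in DMSO for 24 hr at 37 C. Luciferase activity read by One-Glo luminescence after 30 min at room temperature.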

The target of experiment [16] is Nuclear receptor subfamily 1 group I member 2 (Homo sapiens) (UniProt O75469). The experiment in a line: Human pregnane X receptor (PXR) activation by small molecules, qHTS assay (AID 1346985). Note: nearly all actives have a fitted effect of over 40% in size. A digest of the protocol:
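DPX-2 cells (HepG2 co-transfected with a PXR response element and a CYP3A4-promoter luciferase construct) were seeded at 2,000 per well, rested 5 hr at 37C, then exposed to DMSO-dissolved compounds for 24 hr. Activation was read as luciferase luminescence.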

Experiment [17] is described as follows: Caspase-3/7 induction in HepG2 cells by small molecules, qHTS assay (AID 1346978). Note: nearly all actives have a fitted effect of over 15% in size. A digest of the protocol: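 Wild-type HepG2 cells, 2,000/well, settled 5 hr at 37 C and 5% CO2, then compound-treated for 17 hr; caspase-3/7 activity read by luminescent Caspase-Glo 3/7 after 30 min at room temperature.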
Experiment [18] has as its target Nuclear receptor subfamily 1 group I member 2 (Homo sapiens) (UniProt O75469). In words: CYP3A4 induction through human pregnane X receptor (PXR) by small molecules, qHTS assay (AID 1346984). Note: nearly all actives have a fitted effect of over 40% in size. In a few lines: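 DPX-2 cells (HepG2 co-transfected with PXR and CYP3A4 promoter-luciferase) treated with compounds 24 h at 37C; luciferin-IPA CYP3A4 substrate 3uM final added for 3 h, then One-Glo; luminescence read. qHTS format.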

In experiment [19] the target is Cytochrome P450 2D6 (Homo sapiens) (UniProt P10635). The experiment in a line: Cytochrome P450 Family 2 Subfamily D Member 6 (CYP2D6) small molecule antagonists: luciferase reporter qHTS assay (AID 1671196). Note: series mostly up to about 120 µM; nearly all actives have a fitted effect of over 50% in size. A digest of the protocol:
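CYP2D6 enzyme–substrate mix was held with compound for 10 min at room temperature, then NADPH regeneration solution was added and the reaction ran 1 h at room temperature. Luciferin product was detected by luminescence after 20 min with detection reagent.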
A general note: A reporter such as luciferase makes a cellular process visible.
% is set by controls: 0 for no effect and ±100 for the full control effect.

Progesterone receptor (Homo sapiens), sequence (P06401 whole entry, looked up): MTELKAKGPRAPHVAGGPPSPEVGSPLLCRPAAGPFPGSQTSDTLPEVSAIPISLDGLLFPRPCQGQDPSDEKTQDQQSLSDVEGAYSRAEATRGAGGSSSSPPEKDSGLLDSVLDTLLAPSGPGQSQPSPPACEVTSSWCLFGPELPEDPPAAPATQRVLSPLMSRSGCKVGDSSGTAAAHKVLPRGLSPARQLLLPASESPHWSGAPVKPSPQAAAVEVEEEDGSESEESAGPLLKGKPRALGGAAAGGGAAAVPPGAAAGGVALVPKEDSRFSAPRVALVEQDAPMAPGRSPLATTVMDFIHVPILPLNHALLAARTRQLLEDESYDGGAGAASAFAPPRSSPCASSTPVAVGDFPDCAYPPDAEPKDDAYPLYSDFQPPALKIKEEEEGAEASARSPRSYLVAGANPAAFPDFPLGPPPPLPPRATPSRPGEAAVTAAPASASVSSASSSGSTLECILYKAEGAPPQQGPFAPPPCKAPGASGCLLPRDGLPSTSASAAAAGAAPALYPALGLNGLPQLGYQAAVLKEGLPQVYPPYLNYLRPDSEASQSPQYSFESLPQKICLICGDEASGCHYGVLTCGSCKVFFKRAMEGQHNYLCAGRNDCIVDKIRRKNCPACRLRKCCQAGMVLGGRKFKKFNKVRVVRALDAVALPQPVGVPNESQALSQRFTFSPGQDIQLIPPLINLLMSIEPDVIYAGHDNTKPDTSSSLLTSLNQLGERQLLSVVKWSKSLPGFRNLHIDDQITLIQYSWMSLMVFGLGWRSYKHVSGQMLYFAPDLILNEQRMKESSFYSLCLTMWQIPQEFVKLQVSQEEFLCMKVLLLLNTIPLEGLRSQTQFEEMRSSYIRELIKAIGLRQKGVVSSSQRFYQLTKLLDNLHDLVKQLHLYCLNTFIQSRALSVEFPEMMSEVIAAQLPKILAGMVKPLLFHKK
Cytochrome P450 2D6 (Homo sapiens), sequence (P10635 whole entry, looked up): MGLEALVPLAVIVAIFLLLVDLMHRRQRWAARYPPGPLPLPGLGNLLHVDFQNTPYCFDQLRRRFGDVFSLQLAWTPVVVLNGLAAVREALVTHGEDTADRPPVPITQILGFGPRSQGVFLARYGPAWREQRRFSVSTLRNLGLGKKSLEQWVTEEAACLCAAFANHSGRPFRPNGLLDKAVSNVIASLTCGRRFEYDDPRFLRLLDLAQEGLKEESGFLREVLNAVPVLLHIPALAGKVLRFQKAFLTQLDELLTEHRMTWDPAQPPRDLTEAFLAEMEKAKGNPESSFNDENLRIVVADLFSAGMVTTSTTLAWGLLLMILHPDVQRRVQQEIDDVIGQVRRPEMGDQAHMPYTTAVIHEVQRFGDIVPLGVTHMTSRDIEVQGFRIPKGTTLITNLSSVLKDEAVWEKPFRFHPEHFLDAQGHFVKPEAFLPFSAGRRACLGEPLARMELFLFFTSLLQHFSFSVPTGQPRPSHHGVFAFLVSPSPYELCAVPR
Nuclear receptor subfamily 1 group I member 2 (Rattus norvegicus), sequence (Q9R1A7 whole entry, looked up): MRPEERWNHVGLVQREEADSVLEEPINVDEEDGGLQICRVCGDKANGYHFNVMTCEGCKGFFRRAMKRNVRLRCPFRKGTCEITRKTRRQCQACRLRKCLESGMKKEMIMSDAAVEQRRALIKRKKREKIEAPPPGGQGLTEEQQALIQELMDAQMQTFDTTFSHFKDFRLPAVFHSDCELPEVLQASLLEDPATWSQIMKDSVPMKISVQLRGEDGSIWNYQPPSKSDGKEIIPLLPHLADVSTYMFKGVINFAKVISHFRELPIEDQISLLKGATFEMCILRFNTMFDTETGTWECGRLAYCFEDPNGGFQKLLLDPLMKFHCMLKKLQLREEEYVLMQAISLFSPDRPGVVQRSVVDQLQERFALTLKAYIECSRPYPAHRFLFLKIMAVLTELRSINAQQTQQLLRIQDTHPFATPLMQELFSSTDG
Nuclear receptor subfamily 1 group I member 2 (Homo sapiens), sequence (O75469 whole entry, looked up): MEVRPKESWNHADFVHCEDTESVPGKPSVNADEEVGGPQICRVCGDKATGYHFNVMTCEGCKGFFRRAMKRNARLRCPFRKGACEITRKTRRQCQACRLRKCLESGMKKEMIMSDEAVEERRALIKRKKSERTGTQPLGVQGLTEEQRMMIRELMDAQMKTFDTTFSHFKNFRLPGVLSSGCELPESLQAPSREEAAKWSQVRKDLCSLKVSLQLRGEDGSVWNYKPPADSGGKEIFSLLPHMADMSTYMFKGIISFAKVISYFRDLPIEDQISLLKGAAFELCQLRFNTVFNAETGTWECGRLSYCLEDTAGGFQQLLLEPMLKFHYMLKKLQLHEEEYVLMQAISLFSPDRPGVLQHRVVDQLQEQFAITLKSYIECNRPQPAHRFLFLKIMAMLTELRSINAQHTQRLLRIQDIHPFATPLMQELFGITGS
Thyrotropin-releasing hormone receptor (Homo sapiens), sequence (P34981 whole entry, looked up): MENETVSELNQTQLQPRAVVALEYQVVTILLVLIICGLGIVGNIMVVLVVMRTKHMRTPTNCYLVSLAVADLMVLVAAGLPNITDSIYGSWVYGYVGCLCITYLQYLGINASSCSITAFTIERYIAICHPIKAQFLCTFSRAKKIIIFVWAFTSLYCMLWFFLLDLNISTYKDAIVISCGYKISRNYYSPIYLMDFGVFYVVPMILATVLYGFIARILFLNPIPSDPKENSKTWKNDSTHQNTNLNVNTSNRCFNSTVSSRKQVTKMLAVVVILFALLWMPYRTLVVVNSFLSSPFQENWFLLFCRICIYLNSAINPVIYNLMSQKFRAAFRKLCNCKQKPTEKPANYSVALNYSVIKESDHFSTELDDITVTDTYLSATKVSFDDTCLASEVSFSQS

As to `CC(C)NC[C@@H](O)COc1ccc(CC(N)=O)cc1`, the Potency result in [1], in experiment [2], in experiment [3], in experiment [4], in experiment [5] and in [6] was “inactive” throughout. The Potency result in [7], in experiment [8], in experiment [10], in experiment [11], in experiment [12] and in experiment [13] was “inactive” in each case. In addition, the Potency result in [14] and in experiment [16] was “inactive” throughout. The outcome in experiment [9] was inactive. For the same compound, the max activation in experiment [15] is -0.64%.

For the compound `Cc1nc(-c2ccc(Cl)cc2)oc1COC(C)(C)C(=O)O`, the Potency entry in experiment [1], in experiment [2], in [3], in [4], in experiment [6] and in experiment [7] was “inactive” in each case. For the same compound, the Potency entry in experiment [8], in experiment [10], in [17], in experiment [11], in experiment [12] and in experiment [13] was “inactive” in each case. Besides, the Potency result in [14], in [18], in experiment [16] and in experiment [19] was “inactive” in each case. The call in [9] was inactive. For the same compound, in experiment [15], the max activation was -7.31%.

Consider `O=[N+]([O-])c1ccc(F)c(Cl)c1`, for which the Potency entry in experiment [1], in [3], in experiment [4], in experiment [5], in experiment [6] and in experiment [7] was “inactive” throughout. The Potency result in [8], in [10], in experiment [17], in [11], in experiment [12] and in experiment [13] was “inactive” each time. Moreover, the Potency result in [14] and in experiment [19] was “inactive” throughout. Also, in [2], the Potency is 1.09 µM (active). The result in [9] was inactive.

Regarding `CCCCC(CC)COC(=O)CCCCC(=O)OCc1ccccc1` (configuration not stated), the Potency result in experiment [1], in experiment [2], in experiment [3], in experiment [4], in experiment [5] and in experiment [6] was “inactive” in each case. Also, the Potency entry in experiment [7], in experiment [10], in [17], in experiment [11], in experiment [12] and in [13] was “inactive” each time. Also, the Potency entry in [14] and in experiment [19] was “inactive” throughout.

Take `O=C(O)CN(CCN(CC(=O)O)CC(=O)O)CC(=O)O`: the activity change, negative = cytotoxicity in [1] is 0.548% [at 3.27 µM]; in experiment [4], 3.78% [at 3.27 µM]; in [6], 9.65% [at 2.72 µM]; in [10] it was 0.665% [at 3.27 µM]; in [11] it was 5.31% [at 3.27 µM]; in experiment [13], -2.26% [at 3.27 µM]. The Potency in experiment [2] is 0.0097 µM (active). Moreover, in experiment [3], the activity change, negative = inhibition is 7.88% [at 3.27 µM]. In [5], the viability change, negative = cytotoxic is -0.549% [at 2.72 µM]. Further, in experiment [7], the activation was -0.839% [at 2.72 µM]. For the same compound, the max activation in experiment [15] is -0.541%.

As to `CC(C)(C)NSc1nc2ccccc2s1`, the Potency result in [1], in experiment [2], in experiment [3], in [4], in experiment [5] and in experiment [6] was “inactive” in each case. Also, the Potency entry in experiment [7], in [10], in experiment [11], in experiment [12] and in [13] was “inactive” in each case. In experiment [14], the Potency was 49.4 µM (active).

In the case of `CC(=O)CC(=O)Nc1ccc(S(=O)(=O)O)cc1`, the Potency entry in experiment [1], in experiment [2], in [3], in [4], in experiment [5] and in [6] was “inactive” throughout. In addition, the Potency entry in [7], in [8], in experiment [10], in experiment [17], in [11] and in experiment [12] was “inactive” throughout. Further, the Potency entry in [13] and in [19] was “inactive” in each case. The result in experiment [9] was inactive.

Regarding `CN(C)CCN1CCN(c2cccc(Cl)c2)C1=O`, the Potency result in experiment [1], in experiment [2], in experiment [3], in [4], in experiment [5] and in experiment [6] was “inactive” each time. Besides, the Potency result in [7], in experiment [8], in [10], in [17], in [11] and in experiment [12] was “inactive” each time. Also, the Potency entry in [13] and in experiment [14] was “inactive” in each case. In addition, in experiment [9], the compound was classed as inactive.

The record behind these values is PubChem BioAssay (Tox21).
